From the supplement of paper PMC11732987, “Enantioselective OTUD7B fragment discovery through chemoproteomics screening and high-throughput optimisation” (Communications Chemistry, 2025)

Tests used:
Experiment in all cases: log2 ratio of Biotin-Ahx-Ub-VS probe labelling (fragment/DMSO); higher = less target engagement (more negative = stronger competition), active = hit call of the paper (q ≤ 0.05, log2 ratio ≤ -1)
Settings in all cases: compound concentration: 200 uM; treatment time: 3 h
USP19 = molecular target: T1, USP19 (UniProt O94966)
T1 sequence (whole entry): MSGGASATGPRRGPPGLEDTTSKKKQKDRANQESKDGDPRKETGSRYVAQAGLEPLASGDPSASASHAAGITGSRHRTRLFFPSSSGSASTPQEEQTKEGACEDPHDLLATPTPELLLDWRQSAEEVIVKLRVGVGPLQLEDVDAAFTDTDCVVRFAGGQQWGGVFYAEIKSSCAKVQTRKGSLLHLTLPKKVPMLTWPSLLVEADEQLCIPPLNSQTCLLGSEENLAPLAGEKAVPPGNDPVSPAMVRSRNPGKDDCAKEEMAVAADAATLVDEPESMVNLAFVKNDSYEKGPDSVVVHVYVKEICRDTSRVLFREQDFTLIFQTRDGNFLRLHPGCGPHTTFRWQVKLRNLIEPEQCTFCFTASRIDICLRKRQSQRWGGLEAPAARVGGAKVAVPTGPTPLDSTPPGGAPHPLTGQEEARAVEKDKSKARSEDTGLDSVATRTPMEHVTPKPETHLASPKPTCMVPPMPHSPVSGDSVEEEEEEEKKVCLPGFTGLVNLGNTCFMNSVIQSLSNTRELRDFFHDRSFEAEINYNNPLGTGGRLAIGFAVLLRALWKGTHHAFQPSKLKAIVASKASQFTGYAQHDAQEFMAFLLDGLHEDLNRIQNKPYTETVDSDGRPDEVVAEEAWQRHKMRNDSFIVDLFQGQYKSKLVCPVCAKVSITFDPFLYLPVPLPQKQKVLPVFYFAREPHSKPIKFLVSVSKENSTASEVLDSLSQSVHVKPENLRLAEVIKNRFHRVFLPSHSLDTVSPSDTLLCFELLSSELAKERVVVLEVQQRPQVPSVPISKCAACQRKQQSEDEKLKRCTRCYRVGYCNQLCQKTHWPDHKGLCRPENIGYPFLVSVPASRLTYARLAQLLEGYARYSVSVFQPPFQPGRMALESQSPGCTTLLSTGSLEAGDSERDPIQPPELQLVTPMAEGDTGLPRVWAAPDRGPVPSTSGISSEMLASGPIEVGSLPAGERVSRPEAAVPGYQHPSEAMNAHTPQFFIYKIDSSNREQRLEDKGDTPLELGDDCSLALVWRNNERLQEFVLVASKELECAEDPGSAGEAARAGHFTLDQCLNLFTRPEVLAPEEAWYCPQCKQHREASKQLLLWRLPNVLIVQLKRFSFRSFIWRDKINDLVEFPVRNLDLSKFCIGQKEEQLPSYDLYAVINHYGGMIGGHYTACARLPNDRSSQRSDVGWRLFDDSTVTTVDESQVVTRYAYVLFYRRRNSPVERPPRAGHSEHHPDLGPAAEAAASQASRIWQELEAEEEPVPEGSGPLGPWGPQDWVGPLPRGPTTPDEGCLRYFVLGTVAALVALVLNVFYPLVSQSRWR
In short: (§1)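 Labelled DUBs from HEK293T lysate were NeutrAvidin-enriched, digested with LysC and trypsin, and run by diaPASEF LC-MS/MS. Before that, each 495 µg sample in Tris/CHAPS/IGEPAL buffer with protease inhibitors was treated in triplicate with fragment at 200 µM or vehicle for 3 h, then with Biotin-Ahx-Ub-VS at 0.5 µM final for 1 h. Values are average log2 ratios of fragment over vehicle by unpaired t-test, based on global-median-normalised Spectronaut label-free quantities from proteins with ≥2 unique peptides.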

USP22 = molecular target: T2, USP22 (UniProt Q9UPT9)
T2 sequence (whole entry): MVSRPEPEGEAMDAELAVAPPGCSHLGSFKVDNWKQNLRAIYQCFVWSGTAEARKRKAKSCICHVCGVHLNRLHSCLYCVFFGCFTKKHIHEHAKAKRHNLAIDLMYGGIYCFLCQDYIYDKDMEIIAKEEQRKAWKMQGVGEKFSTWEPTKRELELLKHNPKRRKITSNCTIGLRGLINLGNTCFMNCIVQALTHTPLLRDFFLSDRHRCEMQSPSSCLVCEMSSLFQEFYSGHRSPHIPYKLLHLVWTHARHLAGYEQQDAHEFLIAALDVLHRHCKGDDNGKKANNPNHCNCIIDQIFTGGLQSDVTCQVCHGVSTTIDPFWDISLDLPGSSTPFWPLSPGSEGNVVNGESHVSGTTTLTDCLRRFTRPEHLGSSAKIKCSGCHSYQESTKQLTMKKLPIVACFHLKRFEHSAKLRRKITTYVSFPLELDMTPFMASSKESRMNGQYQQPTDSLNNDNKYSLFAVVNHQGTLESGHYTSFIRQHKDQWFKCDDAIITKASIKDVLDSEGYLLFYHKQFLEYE
In short: as §1

USP24 = USP24 (UniProt Q9UPU5)
In short: as §1

USP25 = molecular target: T3, USP25 (UniProt Q9UHP3)
T3 sequence (whole entry): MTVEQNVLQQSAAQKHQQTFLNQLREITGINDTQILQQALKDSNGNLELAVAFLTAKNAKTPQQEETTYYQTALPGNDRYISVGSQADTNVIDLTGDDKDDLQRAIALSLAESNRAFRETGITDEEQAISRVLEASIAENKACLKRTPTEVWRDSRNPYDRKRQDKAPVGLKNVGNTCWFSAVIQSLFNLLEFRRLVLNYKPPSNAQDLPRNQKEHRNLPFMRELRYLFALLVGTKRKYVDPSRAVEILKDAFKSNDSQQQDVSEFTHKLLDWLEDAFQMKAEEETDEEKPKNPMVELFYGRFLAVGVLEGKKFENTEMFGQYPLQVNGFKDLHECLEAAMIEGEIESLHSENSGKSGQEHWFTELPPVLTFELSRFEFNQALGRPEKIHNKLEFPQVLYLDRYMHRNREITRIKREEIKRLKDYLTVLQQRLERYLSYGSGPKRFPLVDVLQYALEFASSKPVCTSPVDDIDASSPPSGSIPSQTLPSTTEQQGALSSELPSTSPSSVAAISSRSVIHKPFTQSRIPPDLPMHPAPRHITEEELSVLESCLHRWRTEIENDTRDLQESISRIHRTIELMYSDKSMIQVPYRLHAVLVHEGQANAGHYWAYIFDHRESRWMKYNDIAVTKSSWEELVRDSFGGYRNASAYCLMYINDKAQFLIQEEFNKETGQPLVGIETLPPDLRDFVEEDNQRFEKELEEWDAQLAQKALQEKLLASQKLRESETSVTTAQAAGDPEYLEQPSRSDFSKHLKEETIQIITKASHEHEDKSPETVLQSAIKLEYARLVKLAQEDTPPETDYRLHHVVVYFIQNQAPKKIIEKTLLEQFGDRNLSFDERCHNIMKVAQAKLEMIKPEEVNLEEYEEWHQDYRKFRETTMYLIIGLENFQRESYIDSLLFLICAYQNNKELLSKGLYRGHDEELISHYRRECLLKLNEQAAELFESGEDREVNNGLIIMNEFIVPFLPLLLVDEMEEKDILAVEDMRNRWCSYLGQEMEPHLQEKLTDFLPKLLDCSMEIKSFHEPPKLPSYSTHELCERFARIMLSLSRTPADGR
In short: as §1

USP28 = molecular target: T4, USP28 (UniProt Q96RU2)
T4 sequence (whole entry): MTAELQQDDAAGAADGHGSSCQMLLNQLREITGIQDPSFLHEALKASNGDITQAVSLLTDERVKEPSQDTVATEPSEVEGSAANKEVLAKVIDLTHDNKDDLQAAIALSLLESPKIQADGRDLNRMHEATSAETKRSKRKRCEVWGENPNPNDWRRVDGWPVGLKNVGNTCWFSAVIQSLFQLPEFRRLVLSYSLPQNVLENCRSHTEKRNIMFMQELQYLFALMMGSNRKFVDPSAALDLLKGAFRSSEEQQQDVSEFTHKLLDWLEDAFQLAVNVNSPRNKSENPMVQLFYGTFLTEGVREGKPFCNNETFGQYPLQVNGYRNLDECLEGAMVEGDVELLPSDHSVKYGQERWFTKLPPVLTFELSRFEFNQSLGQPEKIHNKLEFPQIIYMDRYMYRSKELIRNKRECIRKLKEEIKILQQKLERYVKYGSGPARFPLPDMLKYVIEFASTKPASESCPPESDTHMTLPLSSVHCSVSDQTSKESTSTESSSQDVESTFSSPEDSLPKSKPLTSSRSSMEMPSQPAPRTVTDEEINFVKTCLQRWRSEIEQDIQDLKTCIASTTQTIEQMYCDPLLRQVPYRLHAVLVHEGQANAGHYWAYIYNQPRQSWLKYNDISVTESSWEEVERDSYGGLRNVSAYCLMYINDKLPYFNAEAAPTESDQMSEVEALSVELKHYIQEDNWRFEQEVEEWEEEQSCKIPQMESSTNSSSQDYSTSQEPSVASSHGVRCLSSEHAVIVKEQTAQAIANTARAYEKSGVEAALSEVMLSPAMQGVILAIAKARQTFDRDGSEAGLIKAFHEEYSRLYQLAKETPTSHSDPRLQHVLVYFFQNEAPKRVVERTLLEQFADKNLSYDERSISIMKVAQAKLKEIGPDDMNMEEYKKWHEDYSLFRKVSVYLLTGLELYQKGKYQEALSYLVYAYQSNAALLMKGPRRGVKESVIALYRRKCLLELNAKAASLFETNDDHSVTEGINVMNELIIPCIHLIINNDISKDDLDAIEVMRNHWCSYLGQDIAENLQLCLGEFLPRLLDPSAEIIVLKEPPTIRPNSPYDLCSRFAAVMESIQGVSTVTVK
In short: as §1

Measured: log2 ratio of Biotin-Ahx-Ub-VS probe labelling

Sequence of USP24 (Q9UPU5 whole entry): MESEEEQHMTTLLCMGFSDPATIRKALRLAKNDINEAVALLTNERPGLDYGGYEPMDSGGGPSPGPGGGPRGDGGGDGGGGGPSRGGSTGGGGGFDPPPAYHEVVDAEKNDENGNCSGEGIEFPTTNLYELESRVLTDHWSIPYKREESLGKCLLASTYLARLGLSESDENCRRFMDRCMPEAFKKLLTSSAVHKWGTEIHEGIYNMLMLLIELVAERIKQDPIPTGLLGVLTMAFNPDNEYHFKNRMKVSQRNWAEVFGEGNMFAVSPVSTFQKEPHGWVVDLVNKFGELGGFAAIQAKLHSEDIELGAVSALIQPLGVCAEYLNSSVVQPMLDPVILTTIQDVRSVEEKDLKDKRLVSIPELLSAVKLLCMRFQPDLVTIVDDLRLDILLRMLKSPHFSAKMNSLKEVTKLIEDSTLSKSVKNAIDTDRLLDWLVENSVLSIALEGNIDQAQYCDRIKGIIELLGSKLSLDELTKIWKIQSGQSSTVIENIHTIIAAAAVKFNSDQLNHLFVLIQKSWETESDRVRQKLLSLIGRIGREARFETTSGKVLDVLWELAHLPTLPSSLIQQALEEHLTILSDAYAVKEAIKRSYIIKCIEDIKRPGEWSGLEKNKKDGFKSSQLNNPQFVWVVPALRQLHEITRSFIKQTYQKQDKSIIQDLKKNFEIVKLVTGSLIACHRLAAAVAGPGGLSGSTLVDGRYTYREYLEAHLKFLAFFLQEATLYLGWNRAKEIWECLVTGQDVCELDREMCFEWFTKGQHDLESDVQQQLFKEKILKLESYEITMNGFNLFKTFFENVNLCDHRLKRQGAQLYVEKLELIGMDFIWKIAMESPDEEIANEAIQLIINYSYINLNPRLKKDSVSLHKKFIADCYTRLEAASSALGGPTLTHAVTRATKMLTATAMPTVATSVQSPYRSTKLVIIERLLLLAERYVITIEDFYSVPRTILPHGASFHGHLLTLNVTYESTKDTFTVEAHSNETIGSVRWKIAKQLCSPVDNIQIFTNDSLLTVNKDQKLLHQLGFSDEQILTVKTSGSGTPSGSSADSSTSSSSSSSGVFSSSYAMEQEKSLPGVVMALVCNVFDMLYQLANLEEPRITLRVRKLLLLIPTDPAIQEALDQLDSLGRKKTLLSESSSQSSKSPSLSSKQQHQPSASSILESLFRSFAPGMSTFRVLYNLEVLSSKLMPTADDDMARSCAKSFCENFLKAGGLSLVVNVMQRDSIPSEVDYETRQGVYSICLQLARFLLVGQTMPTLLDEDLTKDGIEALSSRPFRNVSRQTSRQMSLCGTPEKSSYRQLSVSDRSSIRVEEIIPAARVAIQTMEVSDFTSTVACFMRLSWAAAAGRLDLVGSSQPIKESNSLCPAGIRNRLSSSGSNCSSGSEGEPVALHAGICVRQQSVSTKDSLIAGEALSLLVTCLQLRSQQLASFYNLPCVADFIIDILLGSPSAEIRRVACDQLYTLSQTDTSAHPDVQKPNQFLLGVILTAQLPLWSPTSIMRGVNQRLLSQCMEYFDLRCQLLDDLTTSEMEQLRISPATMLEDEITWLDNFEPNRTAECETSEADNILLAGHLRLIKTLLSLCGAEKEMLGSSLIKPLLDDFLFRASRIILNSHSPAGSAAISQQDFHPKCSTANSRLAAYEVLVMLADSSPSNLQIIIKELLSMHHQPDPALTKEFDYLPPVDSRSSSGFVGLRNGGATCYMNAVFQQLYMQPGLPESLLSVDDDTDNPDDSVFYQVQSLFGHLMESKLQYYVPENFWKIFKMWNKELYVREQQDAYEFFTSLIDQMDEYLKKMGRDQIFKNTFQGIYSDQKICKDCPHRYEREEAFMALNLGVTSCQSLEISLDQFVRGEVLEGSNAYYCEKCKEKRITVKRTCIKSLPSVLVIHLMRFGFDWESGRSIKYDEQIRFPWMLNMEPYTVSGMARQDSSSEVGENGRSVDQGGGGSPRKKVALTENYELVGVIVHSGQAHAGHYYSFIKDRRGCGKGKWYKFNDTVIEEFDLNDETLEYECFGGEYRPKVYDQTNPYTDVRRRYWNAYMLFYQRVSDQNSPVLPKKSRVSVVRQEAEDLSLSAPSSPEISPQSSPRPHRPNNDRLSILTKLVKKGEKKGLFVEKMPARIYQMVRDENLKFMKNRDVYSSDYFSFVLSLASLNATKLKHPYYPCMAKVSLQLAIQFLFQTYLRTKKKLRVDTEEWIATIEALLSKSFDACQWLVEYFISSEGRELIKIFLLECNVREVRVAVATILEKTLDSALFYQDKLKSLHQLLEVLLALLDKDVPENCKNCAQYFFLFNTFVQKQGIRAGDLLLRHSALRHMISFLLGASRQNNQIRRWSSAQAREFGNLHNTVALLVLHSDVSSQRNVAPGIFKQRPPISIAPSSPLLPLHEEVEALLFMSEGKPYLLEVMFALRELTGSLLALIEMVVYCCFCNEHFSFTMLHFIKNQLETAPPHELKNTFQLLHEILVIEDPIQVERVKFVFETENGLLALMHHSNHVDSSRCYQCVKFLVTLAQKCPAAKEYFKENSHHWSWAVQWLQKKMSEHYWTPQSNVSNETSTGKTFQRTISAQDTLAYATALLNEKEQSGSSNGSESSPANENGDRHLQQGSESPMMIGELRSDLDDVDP

CC(NC(=O)CCl)c1noc(Cc2ccccc2)n1 (stereo not given)
inactive: USP19 -0.307 | USP22 -0.322 | USP24 -0.498 | USP25 -0.593 | USP28 -0.789
